Inconclusive results are not listed. Activity calls are given as the source filed them. Calls follow the shape of the dose curve; as a rule, active = well fitted curve in the direction sought with a large enough effect; inconclusive = small, poorly fitted or top-dose-only effect, or another doubt; inactive = no such curve, though single readings can be large; an effect the other way counts as inactive or inconclusive.
Key:
[1] = Cell Viability - LYMP1-002 - Assay at 16 hr (AID 948)
Outline: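 LYMP1-002 human lymphoblastoid cells, 2500/well, were treated with compounds for 16 hr at 37 C in complete medium. Viability was read as intracellular ATP by CellTiter-Glo luminescence, and AC50 was derived from a Hill fit to concentration-response data.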

[2] = MultiTox-Fluor Cytotoxicity Assay - LYMP1-002 - Live Cells (AID 955);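 also: cells exposed to compound for 16 hours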
Outline: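 In this qHTS viability format, lymphoblastoid cells (LYMP1-002, human) received compound for 16 hr at 37 C. Fluorogenic GF-AFC cleavage by viable cells was detected at 405/510 nm after 1 h at room temperature.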

[3] = MultiTox-Fluor Cytotoxicity Assay - LYMP1-002 - Dead Cells (AID 960); also: nearly all actives have a fitted effect of over 60% in size
Outline: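 Concentration-dependent increases in membrane-leaked protease activity are quantified in LYMP1-002 cells after 16 hr treatment; values are normalized against DMSO and tetraoctylammonium bromide (15 uM) controls and AC50 derived by Hill modeling.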

[4] = MultiTox-Fluor Cytotoxicity Assay - LYMP1-003 - Dead Cells (AID 961); also: nearly all actives have a fitted effect of over 70% in size
Outline: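 Human lymphoblastoid LYMP1-003 cells (2500/well) were treated with compounds for 16 hr at 37 C in complete medium. Dead-cell protease release was read by bis-AAF-R110 fluorescence (Ex/Em 485/520). AC50 came from Hill fits, normalized to DMSO and 15 uM tetraoctylammonium bromide.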

[5] = MultiTox-Fluor Cytotoxicity Assay - LYMP1-003 - Live Cells (AID 962);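 also: cells exposed to compound for 16 hours at 37 °C; cytotoxic hits lower the live-cell protease signal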
Outline: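 Human lymphoblastoid line LYMP1-003 in complete culture medium, treated 16 hr with titrated compounds. Viable cells quantified via cell-permeant GF-AFC substrate fluorescence; AC50 derived by Hill fitting.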

[6] = Cell Viability - LYMP1-003 - Assay at 24 hr (AID 963)
Outline: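 The lymphoblastoid line was treated with titrated compounds for 24 hours, and viable cell number estimated from luciferase-based ATP luminescence.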

[7] = Cell Viability - LYMP2-003 (AID 965);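 also: cells exposed to compounds for 24 h before reading; nearly all actives have a fitted effect of over 50% in size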
Outline: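 Human lymphoblastoid LYMP2-003 cells, 2500/well, exposed to compounds for 24 h at 37 C in complete medium. Viability read as intracellular ATP by CellTiter-Glo luminescence; AC50 from Hill-equation fits of qHTS concentration-response data.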

[8] = Cell Viability - LYMP2-004 (AID 966); also: nearly all actives have a fitted effect of over 65% in size
Outline: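 Viable-cell number estimated from ATP luminescence (CellTiter-Glo) in 2500 human lymphoblastoid cells/well after 24 hr at 37 C with compound. AC50 fitted to the standard Hill equation.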

[9] = Cell Viability - LYMP2-005 (AID 967); also: series mostly up to about 92 µM
Outline: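 Human lymphoblastoid LYMP2-005 cells, 2,500 per well in complete medium, rested 5 h at 37C then compound-treated 24 h at 37C. Intracellular ATP read by CellTiter-Glo luminescence after 30 min at room temperature; AC50 from Hill-equation fits of concentration-response data.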

[10] = Cell Viability - LYMP2-009 (AID 968); also: series mostly up to about 92 µM; nearly all actives have a fitted effect of over 55% in size
[11] = Cell Viability - LYMP2-011 (AID 969); also: nearly all actives have a fitted effect of over 60% in size
Outline: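 Cells seeded at 2500 per well rest 5 hr before compound addition, then incubate 24 hr at 37 C. CellTiter-Glo reagent is added for 30 min at room temperature before luminescence detection.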

[12] = Cell Viability - LYMP2-013 (AID 970); also: series mostly up to about 92 µM; nearly all actives have a fitted effect of over 55% in size
Outline: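 In complete culture medium, human lymphoblastoid cells were dosed for 24 hr at 37 C, with tetraoctylammonium bromide (6.4pM to 92 uM) as positive control. Viability reflects luciferase-based ATP signal; AC50 derived from concentration-response curves.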

[13] = Cell Viability - LYMP2-015 (AID 971); also: nearly all actives have a fitted effect of over 55% in size
Outline: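 AC50 values reflect Hill-model fits of ATP-based luminescence (CellTiter-Glo) from a human lymphoblastoid line, 2500 cells/well, treated 24 hr at 37 C.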

[14] = Cell Viability - LYMP2-017 (AID 972); also: series mostly up to about 92 µM; nearly all actives have a fitted effect of over 55% in size
Outline: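 In this qHTS format, lymphoblastoid cells in complete medium receive test compound for a day at 37 C before ATP content is quantified by luciferase luminescence. Reported AC50 figures come from standard Hill-equation curve fitting.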

[15] = Cell Viability - LYMP2-019 (AID 973); also: nearly all actives have a fitted effect of over 55% in size
Outline: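 AC50 values come from Hill-equation modelling of qHTS concentration-response curves, where viability is measured as luciferase-based ATP luminescence in the lymphoblastoid line after 24 hr compound exposure in complete culture medium.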

[16] = Cell Viability - LYMP2-021 (AID 974)
Outline: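 In qHTS format, compounds are tested against 2500 lymphoblastoid cells per well for 24 h; viable cell number is inferred from ATP-driven luciferase light, and Hill-equation fitting yields AC50 values.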

[17] = Cell Viability - LYMP2-023 (AID 975)
Outline: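 In this qHTS, ATP-based luciferase luminescence (CellTiter-Glo) is quantified in human lymphoblastoid cells after 24 hr compound treatment at 37 C; tetraoctylammonium bromide serves as positive control. Concentration-response curves are Hill-fitted to give AC50.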

[18] = Cell Viability - LYMP2-025 (AID 976); also: series mostly up to about 92 µM
Outline: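 Luminescent ATP readout after 24 hr treatment of a human lymphoblastoid line (LYMP2-025, 2500 cells/well, 37 C). Reagent developed 30 min at room temperature; AC50 fitted with the Hill equation.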

[19] = Cell Viability - LYMP2-002 (AID 977);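 also: series mostly up to about 92 µM; compound exposure lasted 24 h at 37 °C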
Outline: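 Human lymphoblastoid cells (2500/well) in complete medium were preincubated 5 hr at 37 C, then exposed to compounds for 24 hr at 37 C. Intracellular ATP was read by CellTiter-Glo luminescence; AC50 came from Hill-equation concentration-response fits.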

[20] = Cell Viability - LYMP2-006 (AID 978); also: series mostly up to about 92 µM; nearly all actives have a fitted effect of over 60% in size
Outline: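 Human lymphoblastoid cells (LYMP2-006), 2500/well in complete medium, were treated with compound for 24 hr at 37 C. Cellular ATP was read by CellTiter-Glo luminescence after 30 min, and AC50 values came from Hill-equation fits of concentration-response data.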

[21] = Cell Viability - LYMP2-007 (AID 979);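 also: cells exposed to compound for 24 h before reading; nearly all actives have a fitted effect of over 60% in size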
Outline: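 Measured via luciferase-based ATP quantitation: lymphoblastoid cells, 24 hr compound exposure at 37 C, AC50 from Hill fits.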

[22] = Cell Viability - LYMP2-008 (AID 980); also: nearly all actives have a fitted effect of over 60% in size
Outline: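 Measured: ATP-dependent luminescence, proportional to viable cell number, in human lymphoblastoid cells treated 24 hr with compound in complete culture medium. Values are AC50s from Hill-equation modelling of qHTS titrations.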

[23] = Cell Viability - LYMP2-010 (AID 981); also: nearly all actives have a fitted effect of over 55% in size
Outline: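 This 24 hr viability screen uses LYMP2-010 lymphoblastoid cells, quantifies ATP via luciferase luminescence, and derives AC50 from Hill fits of qHTS concentration-response data.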

[24] = Cell Viability - LYMP2-012 (AID 982)

Measured: Potency

Oc1c(Cl)c(Cl)c(Cl)c(Cl)c1Cl
inactive: all assays above

— PubChem BioAssay (NCATS)
